Source: PubChem
Most compounds without a hit are left out; they make up all but 2.4% or so of the library.
EP2 mod: EP2 receptor (human) modulation; AID 940; EP2-expressing cells, cAMP HTRF FRET, PGE2 co-stimulation; 260,000 compounds, 0.83% hits; induction, % at 25 µM;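 active means compounds whose cAMP rise, as percent of the full-agonist control response, exceeds 60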;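 further: rat C6 glioma line stably carrying human EP2 under a CMV promoter; the protocol text gives 20 µM as final concentration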
EP2 antag: inhibitors of human EP2 prostaglandin E2 receptor. C6 glioma cells expressing human EP2, cAMP TR-FRET; cells stimulated with saturating PGE2. inhibition, % at 25 µM. 260,000 compounds, 0.52% hits. AID 1422;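 active means percent inhibition above 40 after rounding to a whole number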;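 further: rat C6 glioma host cells with rolipram phosphodiesterase inhibitor present; the protocol text gives 20 µM as final concentration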
Arbovirus anti: blocks arbovirus infection. arbovirus infection cell-based antiviral screen. inhibition, % at 10 µM. 200,000 compounds, 0.37% hits. AID 1251; in the data active means inhibition above about 30%
p97 inhibitor: blocks human p97 ATPase activity; inhibition, % at 8 µM; 220,000 compounds, 0.42% hits; recombinant p97 ATPase, Kinase-Glo ATP luminescence, 3 h; P55072; in the data active means inhibition above about 15%
Hck Nef HTS: blocks Nef-activated human Hck kinase | P08631 | inhibition, % at 20 µM | 220,000 compounds, 0.68% hits | Recombinant Hck-YEEI plus Nef, Z-Lyte FRET kinase assay;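 active means Hck-Nef kinase inhibition above about 50%, limit read from the data; inactive means inhibition below that limit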
Hits are given with their value; – = inactive; · = not tested or not shown.

SMILES	EP2 mod	EP2 antag	Arbovirus anti	p97 inhibitor	Hck Nef HTS
CO[C@H]1[C@H](O)[C@@H](O[C@@H]2[C@@H](Oc3cccc4c(O)c5c(=O)oc6ccc(C)c7c(=O)oc(c34)c5c67)O[C@@H](C)[C@H](O)[C@H]2O)O[C@@H](C)[C@@H]1O	–	44.1	·	·	·
C=CCNC(=O)c1c(N)n(Cc2ccco2)c2nc3ccccc3nc12	–	–	–	–	–
Cc1cc2occ(CC(=O)N(CCN(C)C)C3CCN(C)CC3)c2cc1C	–	–	·	·	·
c1ccc(C[N+]23CN4CN(CN(C4)C2)C3)cc1	–	–	·	·	·
Cn1c(O)c(C=Nc2ccccc2Sc2ccccc2)c(=O)n(C)c1=O	61.1	–	–	–	–
Cc1ccc(N2C(=O)NC(=O)/C(=C/c3ccoc3)C2=O)cc1	–	–	·	–	54.6
Cc1cc(C)cc(N2C(=O)NC(=O)/C(=C\C=C\c3ccco3)C2=O)c1	–	87.4	–	–	–
CCc1ccc(N2C(=O)NC(=O)/C(=C\C=C\c3ccco3)C2=O)cc1	–	61.4	·	–	–
Cc1ccc(-c2nn(Cc3ccccc3)cc2C(=O)O)cc1	–	–	·	–	–
COc1ccc(CCNC(=O)c2c(N)n(CCN3CCOCC3)c3nc4ccccc4nc23)cc1	–	–	–	–	–
O=C(O)CCC1C(=O)NC(=O)NC1=O	–	–	·	·	·
CCCCC[CH2][Hg][n+]1c[nH]c2nc(N)[nH]c(=S)c21	–	99.9	·	·	·
COC[C@]12CN(C=O)C3[C@@H]4[C@H](OC)C1[C@]3(C1CC3(O)C(OC)C(O)C4(OC(C)=O)C1C3OC(=O)c1ccccc1)[C@@H](OC)C[C@H]2O (some centres undefined)	–	–	·	·	·
CCCCn1c(N)c(C(=O)NCCN2CCOCC2)c2nc3ccccc3nc21	–	–	–	–	–
COc1cc(CN2C3CCC2CC(O)(c2ccc(F)cc2)C3)ccc1OC(C)C (centres undefined)	–	–	·	·	·
COc1ccc(CC(=O)N(CCN(C)C)C2CCN(C)CC2)cc1C	–	–	·	·	·
CN(C)CCN(Cc1ccccc1F)C(=O)Cc1nn(C)c(=O)c2ccccc12	–	–	·	·	·
CC(C)(C)C(=O)c1cn(Cc2ccc(C#N)cc2)c2ccccc12	–	–	·	·	·
CCCCn1c(NC(=O)c2ccc(Br)o2)c(C(=O)OCC)c2nc3ccccc3nc21	–	–	–	16.7	–
COc1ccc(C[C@@H]2C(=O)N[C@H](C)C(=O)N(C)[C@@H]3C(=O)N(C)[C@@H](Cc4ccc(O)c(c4)Oc4ccc(cc4)[C@H]3O)C(=O)N[C@@H](C)C(=O)N[C@H](C)C(=O)N2C)cc1	–	42.8	·	·	·
CC(=O)c1ccc(-c2ccccc2)cc1	–	–	–	–	–
CN(C)C(=S)SSC(=S)N(C)C	–	124.6	–	–	–
CN(CCC(=O)O)C1=Nc2ccc(Cl)cc2C(c2ccccc2)=[N+]([O-])C1	–	49.8	·	·	·
CCC1CCCCN1C(=O)CN1C2CCC1CC(O)(c1ccccn1)C2 (centres undefined)	–	·	·	·	·
CC1=CC(=O)c2c(O)cccc2C1=O	–	79.1	·	·	·
SMILES	EP2 mod	EP2 antag	Arbovirus anti	p97 inhibitor	Hck Nef HTS
Cc1ccc(S(=O)ON2CCC(C(=O)O)(c3ccccc3)CC2)cc1 (centres undefined)	–	44.9	·	·	·
CN1C(=O)C(=Cc2ccc(-c3cccc(Cl)c3)o2)C(=O)N(C)C1=O	–	–	–	–	–
Cc1ccccc1C(=O)NC(Oc1ccccc1)C(Cl)(Cl)Cl (centres undefined)	63.4	–	–	–	–
Cc1nc(CC(=O)N(CCN(C)C)Cc2ccccc2F)cs1	–	–	·	·	·
Cc1ccc(C2=CCN(CC(=O)Nc3ccc4c(c3)OCO4)CC2)o1	–	–	·	·	·
CCOCc1cc(CN2C3CCC2CC(O)(c2ccccc2F)C3)ccc1OC (centres undefined)	–	–	·	·	·
C=CCN(c1ccc(C(=O)N(CC)CC)cc1)S(C)(=O)=O	–	–	–	–	–
Nc1ccccc1O.O.O=C(O)[C@H]1[O][Sb][O][C@H]1C(=O)O	–	53.6	·	·	·
Cc1cccc(NP(=O)(Oc2ccccc2F)Oc2ccccc2F)c1C	64.8	–	–	–	–
C=CCSc1nc2ccccc2c(=O)n1-c1ccccc1C	78.1	–	·	·	·
C=Cn1cc(CN2C3CCC2CC(O)(c2ccc(OC)cc2)C3)c(C)n1 (centres undefined)	–	–	·	·	·
Cc1ccc(N2C(=O)NC(=O)/C(=C/c3cnn(-c4ccc(C)cc4)c3)C2=O)cc1	–	–	–	–	–
CN1CCN(C2CC3(C)C(CCC4C3CCC3(C)C(O)C(N5CCN(C)CC5)CC43)CC2O)CC1 (centres undefined)	–	–	·	·	·
CCCCN1C(=O)/C(=C/C=C/c2ccco2)C(=O)NC1=S	–	–	–	–	–
CCOC(=O)c1c(N)n(CCN2CCCCC2)c2nc3ccccc3nc12	–	–	–	–	–
Cc1ccc(Sc2ccc(C=C3C(=O)N(C)C(=O)N(C)C3=O)o2)cc1	–	–	–	–	70.3
c1ccc(-c2cc(-c3ccccc3)[n+](-c3ccccc3)c(-c3ccccc3)c2)cc1	–	64.0	·	–	–
CC1CCN(C2CCNCC2)CC1	–	–	·	·	·
Cc1ccc(N2C(=O)NC(=O)/C(=C/C=C/c3ccco3)C2=O)cc1	–	114.4	–	–	–
Cc1nc2ccccc2cc1C[N+]12CN3CN(CN(C3)C1)C2	–	49.6	·	·	·
NS(=O)(=O)c1ccc(-c2ccc([As](=O)(O)O)cc2)cc1	–	45.0	·	·	·
Nc1nonc1-c1cnon1	–	–	·	·	·
O[C@H](CN1CC1)[C@@H](O)CN1CC1	–	42.4	·	·	·
Cc1cccc(Nc2nc(CC(=O)N(C)CCN3CCCCC3)cs2)c1	–	–	·	·	·
OCC[n+]1c2ccccc2nc2ccc(N3CCOCC3)cc21	–	100.8	·	–	–
SMILES	EP2 mod	EP2 antag	Arbovirus anti	p97 inhibitor	Hck Nef HTS
CSc1nc2ccccc2c(=O)n1-c1ccccc1C	–	–	·	·	·
O=C1NC(=O)N(c2ccccc2)C(=O)/C1=C\c1ccc([N+](=O)[O-])o1	–	–	·	–	55.1
Cc1cccc(N/N=C(\C(N)=O)C2=NC(C)(C)Cc3ccccc32)c1	–	–	–	–	65.3
O=C(O)C(O)(c1ccc(-c2ccccc2)cc1)c1ccc(-c2ccccc2)cc1	–	41.2	·	·	·
CN1CCc2nc3sc(C#N)c(N)c3c(-c3cccs3)c2C1	–	–	32.1	–	–
O=C1NC(=O)N(Cc2ccc(F)cc2)C(=O)/C1=C\C=C\c1ccco1	–	77.7	·	–	–
Cc1cc[c]([Sb]2[O][C@H]([C@H](O)[C@H](O)C(=O)O)[C@@H](CO)[O]2)cc1	–	48.6	·	·	·
CCCC(=O)N(C)C1=Nc2ccc(Cl)cc2C(c2ccccc2)=[N+]([O-])C1	–	–	·	–	–
C[C@H](Br)CN(C[C@H](C)Br)c1ccc2c(c1)Cc1ccccc1-2	–	57.4	·	·	·
COc1ccc2ccc(O)c(CN3CC=C(c4ccccc4)CC3)c2c1	–	–	30.1	–	–
O=C1C(Cl)=C(Cl)C(=O)C(Cl)=C1Cl	–	109.4	·	·	·
C=C(C)COc1cccc(CN2C3CCC2CC(O)(c2nccn2C)C3)c1 (centres undefined)	–	–	·	·	·
